Laboratory results from the supplement of paper PMC10338343.
± gives the standard deviation.

tested on: MILI (PIWIL2) piRISC loaded with piRNA #1 (26 nt); test: pre-steady-state target cleavage rate (min^-1); guide: piRNA #1 5'p-UGAGGUAGUAGGUUGUAUAGUAUCCA; MIWI and MILI are mouse PIWI proteins and EfPiwi is from a freshwater sponge; tags in brackets are library labels; higher = faster piRNA-guided slicing of the target; details: auxiliary factor: 500 nM mouse GTSF1
In short: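 Active affinity-purified piRISC (1 nM) loaded with one synthetic guide was mixed with a transcribed, DNA-blocked target RNA library (0.1 nM), with or without 500 nM GTSF1 partner protein, in HEPES–potassium acetate buffer at 33 °C for 0–8 or 0–960 min. Uncleaved targets were sequenced, normalised to depth and to weakly complementary targets, and pooled across three trials, with k3 capped at 0.0001 min^-1. The pre-steady-state cleavage rate was determined with a burst-and-steady-state fit.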

Row | Sequence | pre-steady-state target cleavage rate
1 | GGAGACCUAUGAUUACAAGCUAGUACCUCA | 0.0146 ± 0.006
2 | GGAGACCUAUGUAUUCAUCCUACUACCUCA | 0.0771 ± 0.011
3 | GGAGACCUUACAAUACAACCUACUUCCUCA | 0.0632 ± 0.014
4 | GGAGACGAUAACUAUACAACCUACUACCUCA | 0.116 ± 0.0099
5 | GGAGACCUAACUAUACAACCUACUUCGUCA | 0.0423 ± 0.017
6 | GGAGACCUAUGAUAUGUACCUACUAGCUCA | < 0.0001
7 | GGAGACCUAUGAAUACAACCUACUACCGUCA | 0.00898 ± 0.0024
8 | GGAGACCUAACUAUACUACCUACUAGCUCA | 0.0708 ± 0.021
9 | GGAGACCUUACUAUACAACCUACUAUCCUCA | 0.194 ± 0.022
10 | GGAGACCUAUGUACUACAACCUACUACCUCA | 0.00901 ± 0.0026
11 | GGAGACCUAUCUAUACCACCUACUACCUCA | 0.095 ± 0.017
12 | GGAGACCUAUGUAAACAACCUUCUACCUCA | 0.00363 ± 0.0033
13 | GGAGACCUAUCUAUACAACCUAUCUACCUCA | 0.0483 ± 0.0065
14 | GGAGACCUAUGUAUACAACGUACUACCUCA | 0.00969 ± 0.0018
15 | GGAGUGGAUACUAUUCAACCUACUUCCUCA | 0.00253 ± 0.002
16 | GGAGACCUAUGAUAUCAAGCUACUACCUGA | 0.00472 ± 0.003
17 | GGAGACCUAUGAUUACAACGUACAACCUCA | 0.00532 ± 0.0027
18 | GGAGACCUAUGUAUUCAACCUACAACCUCA | 0.0352 ± 0.0064
19 | GGAGAGGAUACUAUAAACCUACUACCUCA | 0.0203 ± 0.0036
20 | GGAGACCUAACUAUACUACCUAGUACCUCA | 0.0154 ± 0.0058

Row | Sequence | pre-steady-state target cleavage rate
21 | GGAGACCUAUGAUUACAACCUACUACCUUCA | 0.00664 ± 0.0022
22 | GGAGUGGAUAGUAUUCAACCUACUACCUCA | 0.106 ± 0.011
23 | GGAGACCUAACUAUAGAAGCUACUACCUCA | 0.156 ± 0.029
24 | GGAGACCUAUCUUACAACCUACUACCUCA | 0.0336 ± 0.0082
25 | GGAGUGGAUACAAAACAACCUACUACCUCA | 0.12 ± 0.0086
26 | GGAGACCUAUCUAUACAACCUACUAGCACA | 0.0357 ± 0.012
27 | GGAGUGGAUACUAUACAACCUAGAACCUCA | 0.0036 ± 0.0022
28 | GGAGACCUUACUAUACAACCUACUUGCUCA | 0.098 ± 0.021
29 | GGAGACCUAACUAUACAUCCUACUACGUCA | 0.173 ± 0.052
30 | GGAGACCUAUGUAUACCACCUACUACCUCA | 0.0404 ± 0.0088
31 | GGAGACCUAUGAAUACAAGCUAGUACCUCA | 0.0081 ± 0.0031
32 | GGAGACCAUACAAUUCAACCUACUACCUCA | 0.13 ± 0.013
33 | GGAGACCUAUCUAUACAACCAACUACCACA | 0.00574 ± 0.0023
34 | GGAGACCAUAGUAUUCAACCUACUACCUCA | 0.11 ± 0.013
35 | GGAGACCUUACUUUACAACCUACUUCCUCA | 0.0347 ± 0.011
36 | GGAGAGGAUACUAUACUACCUACUACGUCA | 0.0806 ± 0.01
37 | GGAGACCUAUGAAUACAACCUUCUACCUCA | 0.00275 ± 0.0024
38 | GGAGAGGAUAGAUUACAACCUACUACCUCA | 0.0529 ± 0.0086
39 | GGAGACCUAUGAUAUGUACCUACUACCUGA | < 0.0001
40 | GGAGACCUAUGAUUACAACCUACUACCAUCA | 0.00378 ± 0.0028
